Results published in the supplement of paper PMC8728848.
The sample as a whole holds a higher share of the strongest signals than the screen did.

Columns and labels:
Assay in all cases: glycan array binding signal (z-score within array); higher = stronger binding
Conditions in all cases: glycan notation: IUPAC condensed, linker removed
[1] = molecular target: Fuc(a1-2)Gal(b1-3)[Fuc(a1-4)]GlcNAc(b1-3)[Fuc(a1-3)[Gal(b1-4)]GlcNAc(b1-6)]Gal(b1-4)Glc
How it was run: (§1)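 The binding signal is a Z-score computed within each array and averaged over linkers. Arrays of the same protein sequence at different concentrations or buffers were also averaged together. Data originate from 3228 arrays in the Consortium for Functional Glycomics database, kept only where the protein sequence was available.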

[2] = molecular target: Fuc(a1-2)Gal(b1-4)[Fuc(a1-3)]GlcNAc(b1-2)[Fuc(a1-2)Gal(b1-4)[Fuc(a1-3)]GlcNAc(b1-4)]Man(a1-3)[Fuc(a1-2)Gal(b1-4)[Fuc(a1-3)]GlcNAc(b1-2)Man(a1-6)]Man(b1-4)GlcNAc(b1-4)GlcNAc
How it was run: as §1

[3] = molecular target: Fuc(a1-2)[Gal(a1-3)]Gal(b1-3)GlcNAc
How it was run: as §1

[4] = molecular target: Fuc(a1-2)[Gal(a1-3)]Gal(b1-4)[Fuc(a1-3)]Glc
How it was run: as §1

[5] = molecular target: Fuc(a1-2)[GalNAc(a1-3)]Gal(b1-3)GlcNAc(b1-2)Man(a1-3)[Fuc(a1-2)[GalNAc(a1-3)]Gal(b1-3)GlcNAc(b1-2)Man(a1-6)]Man(b1-4)GlcNAc(b1-4)GlcNAc
How it was run: as §1

[6] = molecular target: Fuc(a1-2)[GalNAc(a1-3)]Gal(b1-4)GlcNAc(b1-3)GalNAc
How it was run: as §1

[7] = molecular target: Fuc(a1-2)[GalNAc(a1-4)]Gal(b1-4)GlcNAc
How it was run: as §1

[8] = molecular target: Gal(b1-3)GalNAc(b1-4)[Neu5Ac(a2-3)]Gal(b1-4)Glc
How it was run: as §1

[9] = molecular target: Gal(b1-3)GlcNAc(b1-2)Man(a1-3)[Gal(b1-3)GlcNAc(b1-2)Man(a1-6)]Man(b1-4)GlcNAc(b1-4)[Fuc(a1-6)]GlcNAc
How it was run: as §1

[10] = molecular target: Gal(b1-3)GlcNAc(b1-2)Man(a1-3)[GlcNAc(b1-4)][Gal(b1-3)GlcNAc(b1-2)Man(a1-6)]Man(b1-4)GlcNAc(b1-4)GlcNAc
How it was run: as §1

Gal(b1-4)Glc6S = molecular target: Gal(b1-4)Glc6S
How it was run: as §1

[11] = molecular target: Gal(b1-4)GlcNAc(b1-2)Man(a1-3)[Gal(b1-4)GlcNAc(b1-2)Man(a1-6)]Man(b1-4)GlcNAc(b1-4)[Fuc(a1-6)]GlcNAc
How it was run: as §1

[12] = molecular target: Gal(b1-4)GlcNAc(b1-2)Man(a1-3)[Gal(b1-4)GlcNAc(b1-2)Man(a1-6)][Gal(b1-4)GlcNAc(b1-4)]Man(b1-4)GlcNAc(b1-4)[Fuc(a1-6)]GlcNAc
How it was run: as §1

[13] = molecular target: Gal(b1-4)GlcNAc(b1-3)Gal(b1-3)GalNAc
How it was run: as §1

[14] = molecular target: Gal(b1-4)GlcNAc(b1-3)Gal(b1-4)GlcNAc(b1-2)Man(a1-3)[Gal(b1-4)GlcNAc(b1-3)Gal(b1-4)GlcNAc(b1-2)Man(a1-6)]Man(b1-4)GlcNAc(b1-4)[Fuc(a1-6)]GlcNAc
How it was run: as §1

[15] = molecular target: Gal(b1-4)GlcNAc(b1-3)Gal(b1-4)GlcNAc(b1-3)Gal(b1-4)GlcNAc(b1-2)Man(a1-3)[Gal(b1-4)GlcNAc(b1-3)Gal(b1-4)GlcNAc(b1-3)Gal(b1-4)GlcNAc(b1-2)Man(a1-6)]Man(b1-4)GlcNAc(b1-4)[Fuc(a1-6)]GlcNAc
How it was run: as §1

[16] = molecular target: Gal(b1-4)GlcNAc(b1-3)Gal(b1-4)GlcNAc(b1-3)Gal(b1-4)GlcNAc(b1-3)Gal(b1-4)GlcNAc(b1-2)Man(a1-3)[Gal(b1-4)GlcNAc(b1-3)Gal(b1-4)GlcNAc(b1-3)Gal(b1-4)GlcNAc(b1-3)Gal(b1-4)GlcNAc(b1-2)Man(a1-6)]Man(b1-4)GlcNAc(b1-4)[Fuc(a1-6)]GlcNAc
How it was run: as §1

[17] = molecular target: Gal(b1-4)GlcNAc(b1-3)Gal(b1-4)GlcNAc(b1-3)Gal(b1-4)GlcNAc(b1-3)Gal(b1-4)GlcNAc(b1-3)Gal(b1-4)GlcNAc(b1-2)Man(a1-3)[Gal(b1-4)GlcNAc(b1-3)Gal(b1-4)GlcNAc(b1-3)Gal(b1-4)GlcNAc(b1-3)Gal(b1-4)GlcNAc(b1-3)Gal(b1-4)GlcNAc(b1-2)Man(a1-6)]Man(b1-4)GlcNAc(b1-4)[Fuc(a1-6)]GlcNAc
How it was run: as §1

[18] = molecular target: Gal(b1-4)GlcNAc(b1-3)Gal(b1-4)GlcNAc(b1-6)[Gal(b1-3)]GalNAc
How it was run: as §1

Gal3S(b1-4)GlcNAc = molecular target: Gal3S(b1-4)GlcNAc
How it was run: as §1

Gal6S(b1-3)GlcNAc6S = molecular target: Gal6S(b1-3)GlcNAc6S
How it was run: as §1

[19] = molecular target: GalNAc(b1-3)Gal(a1-6)Gal(b1-4)Glc
How it was run: as §1

GalNAc(b1-4)Gal(b1-4)Glc = molecular target: GalNAc(b1-4)Gal(b1-4)Glc
How it was run: as §1

GalNAc(b1-6)GalNAc = molecular target: GalNAc(b1-6)GalNAc
How it was run: as §1

GlcA(b1-6)Gal = molecular target: GlcA(b1-6)Gal
How it was run: as §1

[20] = molecular target: GlcNAc(a1-4)Gal(b1-4)GlcNAc(b1-3)Gal(b1-4)[Fuc(a1-3)]GlcNAc(b1-3)Gal(b1-4)[Fuc(a1-3)]GlcNAc
How it was run: as §1

[21] = molecular target: GlcNAc(b1-2)[GlcNAc(b1-4)]Man(a1-3)[GlcNAc(b1-2)Man(a1-6)]Man(b1-4)GlcNAc(b1-4)GlcNAc
How it was run: as §1

[22] = molecular target: GlcNAc(b1-2)[GlcNAc(b1-6)]Man(a1-6)[GlcNAc(b1-2)Man(a1-3)]Man(b1-4)GlcNAc(b1-4)[Fuc(a1-6)]GlcNAc
How it was run: as §1

GlcNAc(b1-3)Fuc = molecular target: GlcNAc(b1-3)Fuc
How it was run: as §1

GlcNAc(b1-3)Gal(b1-4)Glc = molecular target: GlcNAc(b1-3)Gal(b1-4)Glc
How it was run: as §1

[23] = molecular target: GlcNAc(b1-3)Gal(b1-4)GlcNAc(b1-2)Man(a1-3)[GlcNAc(b1-3)Gal(b1-4)GlcNAc(b1-2)Man(a1-6)]Man(b1-4)GlcNAc(b1-4)[Fuc(a1-6)]GlcNAc
How it was run: as §1

[24] = molecular target: GlcNAc(b1-3)Gal(b1-4)GlcNAc(b1-3)Gal(b1-4)GlcNAc(b1-2)Man(a1-3)[GlcNAc(b1-3)Gal(b1-4)GlcNAc(b1-3)Gal(b1-4)GlcNAc(b1-2)Man(a1-6)]Man(b1-4)GlcNAc(b1-4)[Fuc(a1-6)]GlcNAc
How it was run: as §1

[25] = molecular target: GlcNAc(b1-3)Gal(b1-4)GlcNAc(b1-3)Gal(b1-4)GlcNAc(b1-3)Gal(b1-4)GlcNAc(b1-2)Man(a1-3)[GlcNAc(b1-3)Gal(b1-4)GlcNAc(b1-3)Gal(b1-4)GlcNAc(b1-3)Gal(b1-4)GlcNAc(b1-2)Man(a1-6)]Man(b1-4)GlcNAc(b1-4)[Fuc(a1-6)]GlcNAc
How it was run: as §1

[26] = molecular target: GlcNAc(b1-3)Gal(b1-4)GlcNAc(b1-3)Gal(b1-4)GlcNAc(b1-3)Gal(b1-4)GlcNAc(b1-2)[GlcNAc(b1-3)Gal(b1-4)GlcNAc(b1-3)Gal(b1-4)GlcNAc(b1-3)Gal(b1-4)GlcNAc(b1-6)]Man(a1-6)[GlcNAc(b1-3)Gal(b1-4)GlcNAc(b1-3)Gal(b1-4)GlcNAc(b1-3)Gal(b1-4)GlcNAc(b1-2)Man(a1-3)]Man(b1-4)GlcNAc(b1-4)[Fuc(a1-6)]GlcNAc
How it was run: as §1

[27] = molecular target: GlcNAc(b1-3)Gal(b1-4)GlcNAc(b1-6)[Gal(b1-3)]GalNAc
How it was run: as §1

[28] = molecular target: GlcNAc(b1-4)GlcNAc(b1-4)GlcNAc(b1-4)GlcNAc(b1-4)GlcNAc(b1-4)GlcNAc
How it was run: as §1

[29] = molecular target: GlcNAc(b1-4)[GlcNAc(b1-6)]GalNAc
How it was run: as §1

[30] = molecular target: Man(a1-2)Man(a1-2)Man(a1-6)[Man(a1-3)]Man
How it was run: as §1

[31] = molecular target: Man(a1-3)[Man(a1-6)]Man(b1-4)GlcNAc(b1-4)[Fuc(a1-6)]GlcNAc
How it was run: as §1

Man(a1-6)Man = molecular target: Man(a1-6)Man
How it was run: as §1

[32] = molecular target: Neu5Ac(a2-3)Gal(b1-3)GlcNAc(b1-3)Gal(b1-3)GlcNAc
How it was run: as §1

Neu5Ac(a2-3)GalNAc = molecular target: Neu5Ac(a2-3)GalNAc
How it was run: as §1

[33] = molecular target: Neu5Ac(a2-6)Gal(b1-4)GlcNAc(b1-2)Man(a1-3)Man(b1-4)GlcNAc(b1-4)GlcNAc
How it was run: as §1

[34] = molecular target: Neu5Ac(a2-6)Gal(b1-4)GlcNAc(b1-2)Man(a1-3)[Man(a1-6)]Man(b1-4)GlcNAc(b1-4)GlcNAc
How it was run: as §1

[35] = molecular target: Neu5Ac(a2-6)Gal(b1-4)GlcNAc(b1-2)Man(a1-3)[Neu5Ac(a2-6)Gal(b1-4)GlcNAc(b1-2)Man(a1-6)]Man(b1-4)GlcNAc(b1-4)[Fuc(a1-6)]GlcNAc
How it was run: as §1

[36] = molecular target: Neu5Ac(a2-6)Gal(b1-4)GlcNAc(b1-3)Gal(b1-4)GlcNAc(b1-6)[Gal(b1-3)]GalNAc
How it was run: as §1

B1: HML-Native (Hypnea musciformis), P84871 (protein)
chain: QKFCTLDIAPVCCQIVIGGGMYTAGNACMCEGFVSGVGRCENPKECPCTREAQIPSCCSSRWGLVSVTGKCACDCLGGTVAFPEPCPSPY
glycan array binding signal (z-score) [1]: -0.188 | glycan array binding signal (z-score) [2]: -0.059 | glycan array binding signal (z-score) [3]: -0.211 | glycan array binding signal (z-score) [4]: -0.283 | glycan array binding signal (z-score) [5]: -0.093 | glycan array binding signal (z-score) [6]: -0.302 | glycan array binding signal (z-score) [7]: -0.162 | glycan array binding signal (z-score) [8]: -0.318 | glycan array binding signal (z-score) [9]: 5.16 | glycan array binding signal (z-score) [10]: -0.276 | glycan array binding signal (z-score) (Gal(b1-4)Glc6S): -0.313 | glycan array binding signal (z-score) [11]: 5.65 | glycan array binding signal (z-score) [12]: 1.48 | glycan array binding signal (z-score) [13]: -0.238 | glycan array binding signal (z-score) [14]: 5.52 | glycan array binding signal (z-score) [15]: 4.93 | glycan array binding signal (z-score) [16]: 4.9 | glycan array binding signal (z-score) [17]: 4.8 | glycan array binding signal (z-score) [18]: -0.192 | glycan array binding signal (z-score) (Gal3S(b1-4)GlcNAc): -0.233 | glycan array binding signal (z-score) (Gal6S(b1-3)GlcNAc6S): -0.323 | glycan array binding signal (z-score) [19]: -0.345 | glycan array binding signal (z-score) (GalNAc(b1-4)Gal(b1-4)Glc): -0.252 | glycan array binding signal (z-score) (GalNAc(b1-6)GalNAc): -0.284 | glycan array binding signal (z-score) (GlcA(b1-6)Gal): -0.241 | glycan array binding signal (z-score) [20]: 0.641 | glycan array binding signal (z-score) [21]: -0.307 | glycan array binding signal (z-score) [22]: 4.99 | glycan array binding signal (z-score) (GlcNAc(b1-3)Fuc): -0.11 | glycan array binding signal (z-score) (GlcNAc(b1-3)Gal(b1-4)Glc): -0.205 | glycan array binding signal (z-score) [23]: 5.62 | glycan array binding signal (z-score) [24]: 5.5 | glycan array binding signal (z-score) [25]: 5.16 | glycan array binding signal (z-score) [26]: 1.38 | glycan array binding signal (z-score) [27]: -0.272 | glycan array binding signal (z-score) [28]: -0.197 | glycan array binding signal (z-score) [29]: -0.239 | glycan array binding signal (z-score) [30]: -0.005 | glycan array binding signal (z-score) [31]: 5.72 | glycan array binding signal (z-score) (Man(a1-6)Man): -0.3 | glycan array binding signal (z-score) [32]: -0.295 | glycan array binding signal (z-score) (Neu5Ac(a2-3)GalNAc): -0.258 | glycan array binding signal (z-score) [33]: -0.157 | glycan array binding signal (z-score) [34]: -0.166 | glycan array binding signal (z-score) [35]: 5.65 | glycan array binding signal (z-score) [36]: -0.205
